In the supplement of paper PMC13380429:

Test system: Vero E6 infected with SARS-CoV-2
Assay: inhibition of SARS-CoV-2 cytopathic effect; higher = more antiviral protection, active = above 15
Settings: 48 h

Measured: inhibition of SARS-CoV-2 cytopathic effect

O=C(O)C1=CCCNC1 [guvacine]
inactive: 1 nM 2% | 8.33 nM 5.07% | 100 nM 3.21% | 833.33 nM 6.87% | 10000 nM 6.39%

CCCCCCCCCCCCCCSCC(=O)O [tetradecylthioacetic-acid]
inactive: 1 nM 0.56% | 8.33 nM 0.01% | 100 nM -2.65% | 833.33 nM -4.9% | 10000 nM 1.48%

Cc1cccc(/C=N/Nc2cc(N3CCOCC3)nc(OCCc3ccccn3)n2)c1
inactive: 1 nM 0.81% | 8.33 nM 1.56%
active: 100 nM 26.8% | 833.33 nM 20.4% | 10000 nM 19.1%

CCN1C(C)(C)CC(Oc2ccc(C(=O)Nc3ccc(NC(=O)Nc4cc(C(C)(C)C)on4)cc3)nc2)CC1(C)C
inactive: 1 nM -2.79% | 8.33 nM -0.55% | 100 nM -1.48% | 833.33 nM -1.05% | 10000 nM -4.86%

N[C@@H]1c2cccnc2[C@H](OC(=O)N2CCC(n3c(=O)[nH]c4ncccc43)CC2)CC[C@H]1c1cccc(F)c1F [rimegepant]
inactive: 1 nM -0.34% | 8.33 nM 1.65% | 100 nM -0.46% | 833.33 nM -1.15% | 10000 nM 0.55%

CCN(CC)CCOC(=O)C(Cc1cccc2ccccc12)CC1CCCO1 (mixture of isomers) [naftidrofuryl]
inactive: 1 nM 0.67% | 8.33 nM -0.29% | 100 nM 2.4% | 833.33 nM 1.45% | 10000 nM -1.13%

C#C[C@]1(OC(=O)CCCCCC)CC[C@H]2[C@@H]3CCC4=CC(=O)CC[C@@H]4[C@H]3CC[C@@]21C [norethisterone-enanthate]
inactive: 1 nM 2.31% | 8.33 nM 0.16% | 100 nM 0.91% | 833.33 nM -1.87% | 10000 nM -1.58%

Cc1nc(C)c(Cl)c(O)c1Cl [clopidol]
inactive: 1 nM -2.81% | 8.33 nM -1.24% | 100 nM 1.07% | 833.33 nM 0.96% | 10000 nM 1.78%

CCOC(=O)Nc1ccc2c(c1)N(C(=O)CN(CC)CC)c1ccccc1CC2
inactive: 1 nM -0.45% | 8.33 nM 0.56% | 100 nM 1.77% | 833.33 nM 0.29% | 10000 nM 0.79%

CCCCCCOC(=O)NC(=N)c1ccc(NCc2nc3cc(C(=O)N(CCC(=O)OCC)c4ccccn4)ccc3n2C)cc1 [dabigatran-etexilate]
inactive: 1 nM 1% | 8.33 nM 2.6% | 100 nM 1.5% | 833.33 nM 1.44% | 10000 nM -2.8%

CN1CCN(c2ccc(C(=O)Nc3n[nH]c4ccc(Cc5cc(F)cc(F)c5)cc34)c(NC3CCOCC3)c2)CC1 [entrectinib]
inactive: 1 nM 4% | 8.33 nM 2.95% | 100 nM -2.01% | 833.33 nM -2.36% | 10000 nM -12.4%

O=C(O)CCCc1c[nH]c2ccccc12 [3-indolebutyric-acid]
inactive: 1 nM -1.83% | 8.33 nM -1.26% | 100 nM 0.03% | 833.33 nM -3.61% | 10000 nM -2.44%

CC(C)Cc1ccc([C@@H](C)C(=O)NCCO)cc1 (racemic) [mabuprofen]
inactive: 1 nM -1.95% | 8.33 nM -2.13% | 100 nM -0.66% | 833.33 nM -0.72% | 10000 nM -4.85%

Nc1c(Br)cc(Br)cc1CN[C@H]1CC[C@H](O)CC1 [ambroxol]
inactive: 1 nM -4.07% | 8.33 nM -1% | 100 nM -0.99% | 833.33 nM 1.23% | 10000 nM -1.75%

CC(C)(C)c1ccc(CN(Cc2cccc(OCC(=O)O)c2)S(=O)(=O)c2cccnc2)cc1 [evatanepag]
inactive: 1 nM -1.15% | 8.33 nM -0.63% | 100 nM -1.94% | 833.33 nM -1.15% | 10000 nM -2.53%

O=Nc1c(-c2c(O)[nH]c3ccccc23)[nH]c2ccccc12 [indirubin-3-monoxime]
inactive: 1 nM 0.43% | 8.33 nM 0.8% | 100 nM 1.06% | 833.33 nM 5.66% | 10000 nM 3.83%

CCc1cnc(N2CCC(c3nc(COc4ccc(-n5cnnn5)cc4)cs3)CC2)nc1
inactive: 1 nM 1.55% | 8.33 nM -3.29% | 100 nM -4.15% | 833.33 nM -3.29% | 10000 nM 0.22%

CCOC(=O)[C@H](CCc1ccccc1)N[C@@H](C)C(=O)N1Cc2cc(OC)c(OC)cc2C[C@H]1C(=O)O [moexipril]
inactive: 1 nM -1.91% | 8.33 nM 1.34% | 100 nM -0.63% | 833.33 nM -0.22% | 10000 nM 0.1%

O=C(/C=C/c1ccc(O)c(O)c1)O[C@@H]1C[C@](O)(C(=O)O)C[C@@H](O)[C@H]1O [chlorogenic-acid]
inactive: 1 nM -0.66% | 8.33 nM 1.67% | 100 nM 1.61% | 833.33 nM -0.18% | 10000 nM -0.05%

CCCCCCC[N+](CC)(CC)CCCCc1ccc(Cl)cc1 [clofilium]
inactive: 1 nM 2.85% | 8.33 nM 1.44% | 100 nM 1.58% | 833.33 nM 1.2% | 10000 nM 3.38%

O=C1Nc2ccccc2/C1=C1/Nc2ccccc2C1=O [indirubin]
inactive: 1 nM -0.6% | 8.33 nM -1.11% | 100 nM -0.33% | 833.33 nM 1.04% | 10000 nM 0.51%

O=C(NCCN1CCC2(CC1)C(=O)NCN2c1cccc(F)c1)c1ccc2ccccc2c1
active: 10000 nM 83.1%
inactive: 1 nM 0.75% | 8.33 nM 3.53% | 100 nM 1.66% | 833.33 nM 1.45%

Cc1ccc2c(c1)C1(CCN(CCc3nc(-c4ccccc4)oc3C)CC1)OC(=O)N2
inactive: 1 nM 1.69% | 8.33 nM 4.93% | 100 nM 0.82% | 833.33 nM -0.79% | 10000 nM -7.82%

CN(C(=O)Cc1ccc(Cl)c(Cl)c1)[C@H](CN1CCCC1)c1ccccc1
active: 10000 nM 34.8%
inactive: 1 nM 4.62% | 8.33 nM 6.47% | 100 nM 6.09% | 833.33 nM -0.24%

CCCN1CCC[C@@H]2Cc3nc(N)ncc3C[C@H]21 [quinelorane]
inactive: 1 nM 0.91% | 8.33 nM -0.4% | 100 nM 0.8% | 833.33 nM -1.2% | 10000 nM -1.06%

CC[C@H]1CN2CC[C@H]1C[C@@H]2[C@@H](O)c1ccnc2ccc(OC)cc12 [hydroquinidine]
inactive: 1 nM 2.34% | 8.33 nM 3.2% | 100 nM 0.81% | 833.33 nM 2.84% | 10000 nM 1.57%

O=C(O)Cc1ccc2c(c1)C(=O)c1ccccc1CO2 [isoxepac]
inactive: 1 nM -4.41% | 8.33 nM -3.03% | 100 nM -6.78% | 833.33 nM -4.01% | 10000 nM 0.02%

COc1ccc2[nH]c3c(-c4cccc5ccccc45)nccc3c2c1
inactive: 1 nM -2.63% | 8.33 nM 0.26% | 100 nM -0.2% | 833.33 nM -4.62% | 10000 nM -2.93%

COc1cc2c(cc1OC)CC(=O)N(CCCN(C)C[C@H]1Cc3cc(OC)c(OC)cc31)CC2 [ivabradine]
inactive: 1 nM -0.16% | 8.33 nM -0.37% | 100 nM -0.32% | 833.33 nM -1.75% | 10000 nM -1.11%

CC(C)(C#N)c1ccc(N2C(=O)OCc3cnc4ccc(-c5cnc6ccccc6c5)cc4c32)cc1
inactive: 1 nM 4.95% | 8.33 nM 2.48% | 100 nM 2.65% | 833.33 nM 2.93% | 10000 nM 4.4%

O=C(O)C1(C(=O)O)CCC1.[NH2-].[NH2-].[Pt+2] [carboplatin]
inactive: 1 nM 2.35% | 8.33 nM 3.65% | 100 nM 4.49% | 833.33 nM 9.87% | 10000 nM 4.39%

O=C(O)c1ccc(-c2ccc3cc(O)c(C45CC6CC(CC(C6)C4)C5)cc3c2)cc1
inactive: 1 nM 5.35% | 8.33 nM 1.59% | 100 nM 3.64% | 833.33 nM 3.49% | 10000 nM 5.63%

N[C@@H](Cc1c[nH]c2ccc(O)cc12)C(=O)O [5-hydroxytryptophan]
inactive: 1 nM -0.86% | 8.33 nM 0.52% | 100 nM 1.04% | 833.33 nM 2.16% | 10000 nM 2.55%

O[C@@H](Cc1ccncc1)C(Cl)(Cl)Cl
inactive: 1 nM 0.9% | 8.33 nM 1.38% | 100 nM 3.16% | 833.33 nM 0.72% | 10000 nM 0.84%

N#C/C(=C1/SC[C@@H](c2ccc(Cl)cc2Cl)S1)n1ccnc1 [luliconazole]
inactive: 1 nM 1% | 8.33 nM 1.92% | 100 nM 2.17% | 833.33 nM 1.1% | 10000 nM 3.29%

CCN(CC)Cc1cc(Nc2ccnc3cc(Cl)ccc23)ccc1O [amodiaquine]
inactive: 1 nM 3.02% | 8.33 nM 3.97% | 100 nM 0.97% | 833.33 nM -1.05%
active: 10000 nM 44.7%

CC(C)(Oc1ccc(Cl)cc1)C(=O)OCCOC(=O)c1cccnc1 [etofibrate]
inactive: 1 nM 0.78% | 8.33 nM 2.82% | 100 nM 0.41% | 833.33 nM 0.22% | 10000 nM -10.1%

O=C1c2ccc(Nc3ccc(F)cc3F)cc2CCc2ccc(OC[C@H](O)CO)cc21 [skepinone-L]
inactive: 1 nM -0.76% | 8.33 nM -3.41% | 100 nM -5.13% | 833.33 nM -8.06% | 10000 nM -9.5%

CCCCCCCCCCCCCCCCOc1nc2ccc(C)cc2c(=O)o1 [cetilistat]
inactive: 1 nM 2.2% | 8.33 nM 1.36% | 100 nM -0.06% | 833.33 nM 0.62% | 10000 nM 0.91%

Cc1cc(C(C)(C)C)c(O)c(C)c1CC1=NCCN1 [oxymetazoline]
inactive: 1 nM 0.98% | 8.33 nM 1.83% | 100 nM 1.85% | 833.33 nM 1.64% | 10000 nM 0.31%
